{"source": "PubChem BioAssay AID504834", "about": "(National Center for Advancing Translational Sciences (NCATS), 2011)", "note": "Hit rate of the full screen: of about 320,000 compounds, about 22,000 (6.9%) were called active. Roughly 27% stayed inconclusive and do not appear here. The call rests on the fitted dose curve; in most records, active means well fitted inhibition curve with a large enough effect; inconclusive means small, poorly fitted or top-dose-only effect, or another doubt; inactive means no such curve, though single readings can be large or run the other way. What follows is part of a selection rich in actives, with near analogues and random picks from the rest. On the % scale 0 is the no-effect control and ±100 the full control effect; potency means the concentration at half of the fitted maximal effect."}
{"assay": "Primary qHTS for delayed death inhibitors of the malarial parasite plastid, 96 hour incubation", "details": "P. falciparum luciferase reporter growth; series mostly up to 28.7 µM; activity change, negative = inhibition: at the top concentration", "in_short": "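Two-generation exposure (96 h) targets delayed-death phenotype. Reporter parasites carrying integrated firefly luciferase, in red cells at 2% hematocrit and 0.05% parasitemia final, kept at 37 C, 5% CO2; luminescence loss indicates inhibition.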"}
{"smiles": "CCSc1nc2sc3c(c2c(=O)n1-c1ccc(C)cc1)CCN(C)C3", "Potency": "0.928 µM (active)"}
{"smiles": "COCCNC(=O)c1ccc(N2CCC3(CC2)OCCO3)c([N+](=O)[O-])c1", "Potency": "14.7 µM (active)"}
{"smiles": "COc1ccc(NC(=O)N2CCC(Cc3ccccc3)CC2)cc1", "activity change, negative = inhibition": "151% (inactive)"}
{"smiles": "O=C(NCc1ccccc1)c1onc(CSc2nc3ccccc3[nH]2)c1C(=O)NCc1ccccc1", "Potency": "1.85 µM (active)"}
{"smiles": "CCn1c(=O)c(C(=O)NCc2ccc3c(c2)OCO3)c(O)c2ccccc21", "activity change, negative = inhibition": "12.7% (inactive)"}
{"smiles": "COc1ccccc1CNS(=O)(=O)c1cc2c3c(c1)CCC(=O)N3CCC2", "activity change, negative = inhibition": "-19.2% (inactive)"}
{"smiles": "Cc1cccc(NC(=S)NC(=O)c2ccc(Br)o2)c1", "activity change, negative = inhibition": "48.5% (inactive)"}
{"smiles": "Cc1ccc(S(=O)(=O)N(C)C)cc1NC(=O)COC(=O)/C=C/c1cccs1", "activity change, negative = inhibition": "-0.398% (inactive)"}
{"smiles": "N#CCCN1CCN(S(=O)(=O)c2ccc(S(=O)(=O)NC3CC3)cc2)CC1", "activity change, negative = inhibition": "14.9% (inactive)"}
{"smiles": "CC[N+](CC)(CC)CCCCCCCCCC[N+](CC)(CC)CC", "Potency": "0.37 µM (active)"}
{"smiles": "Cc1cc(C)cc(N(CC(=O)NCC2CCCO2)S(=O)(=O)c2c(C)noc2C)c1", "note": "(stereo not given)", "activity change, negative = inhibition": "-10.5% (inactive)"}
{"smiles": "COc1ccc(N2CCN(C(=O)CSc3nc4cc(OC)c(OC)cc4cc3C#N)CC2)cc1", "activity change, negative = inhibition": "79% (inactive)"}
{"smiles": "Cc1ccccc1NC(=S)N(CCCN1CCOCC1)Cc1cccs1", "Potency": "3.7 µM (active)"}
{"smiles": "CCN(CC)S(=O)(=O)c1ccc2[nH]c(=O)cc(C(=O)N(C)C3CCS(=O)(=O)C3)c2c1", "note": "(stereo not given)", "activity change, negative = inhibition": "-24.5% (inactive)"}
{"smiles": "Cc1ccc(C)c(NS(=O)(=O)c2ccc(OCC(=O)NCc3cccnc3)cc2)c1", "activity change, negative = inhibition": "5.79% (inactive)"}
{"smiles": "O=C(NCCCN1CCOCC1)c1ccc2c(c1)N(Cc1cccc(F)c1)C(=O)c1ccccc1S2", "activity change, negative = inhibition": "16.5% (inactive)"}
{"smiles": "Cc1ccc(N=Nc2c(C)[nH]n(-c3ccccc3)c2=O)cc1", "activity change, negative = inhibition": "1.36% (inactive)"}
{"smiles": "Cc1nc(N2CCN(c3ccccn3)CC2)c2c(C)c(C(=O)Nc3ccc(F)cc3)sc2n1", "Potency": "4.15 µM (active)"}
{"smiles": "COc1ccc(CCNC(=O)CSc2nc(C)nc3c2oc2ccccc23)cc1OC", "Potency": "5.86 µM (active)"}
{"smiles": "O=C(CNC(=O)c1ccccc1Br)NNC(=O)c1cccs1", "activity change, negative = inhibition": "11.1% (inactive)"}
{"smiles": "COc1ccc(C(=O)OCC(=O)Nc2ccc3[nH]c(=O)[nH]c3c2)c(OC)c1OC", "activity change, negative = inhibition": "7.27% (inactive)"}
{"smiles": "C/C(=C\\c1ccco1)CN1CCC(N2CCC(C(=O)N3CCOCC3)CC2)CC1", "Potency": "5.86 µM (active)"}
{"smiles": "CCOC(=O)N1CCN(C(=O)COc2ccc3oc4c(c3c2)CCCC4)CC1", "activity change, negative = inhibition": "-5.29% (inactive)"}
{"smiles": "Cc1sc2nc(SCCO)n(-c3ccccc3)c(=O)c2c1C", "Potency": "10.4 µM (active)"}
{"smiles": "COc1ccc(CNC(=O)CSc2n[nH]c(N)n2)cc1OC", "activity change, negative = inhibition": "5.59% (inactive)"}
{"smiles": "CCc1c(C)[nH]c(=S)c(C#N)c1C", "Potency": "3.29 µM (active)"}
{"smiles": "CC(C)Cc1nnc(NC(=O)CCC(=O)Nc2ccc3cn[nH]c3c2)s1", "activity change, negative = inhibition": "107% (inactive)"}
{"smiles": "CCN(CCNC(=O)C1=C(C)C(=O)OC12CCC(C)CC2)c1ccccc1", "note": "(stereo not given)", "activity change, negative = inhibition": "-21% (inactive)"}
{"smiles": "COc1cc2c(cc1NC(=O)COC(=O)/C=C/c1ccccc1)oc1ccccc12", "activity change, negative = inhibition": "49.8% (inactive)"}
{"smiles": "Cc1ccsc1C(=O)NC1CCCCC1C", "note": "(stereo not given)", "activity change, negative = inhibition": "8.49% (inactive)"}
{"smiles": "Cc1ccc(S(=O)(=O)c2nc(-c3cccs3)oc2NCc2cccnc2)cc1", "Potency": "11.7 µM (active)"}
{"smiles": "O=C(CCNC(=O)C1CCN(S(=O)(=O)c2ccccc2)CC1)NC1CC1", "activity change, negative = inhibition": "41.2% (inactive)"}
{"smiles": "Cc1ccc2cccc(OCCCOc3ccccc3CO)c2n1", "activity change, negative = inhibition": "42.1% (inactive)"}
{"smiles": "CC1=CC(C)(C)NC(=S)N1NC(=O)c1ccccc1Cl", "activity change, negative = inhibition": "18.6% (inactive)"}
{"smiles": "COc1ccc(/C=N/NC(=O)c2ccc(Cl)cc2)cc1COC(C)=O", "activity change, negative = inhibition": "13.5% (inactive)"}
{"smiles": "Cc1c(NC(=O)C(C)Oc2cccc(Cl)c2)c(=O)n(-c2ccccc2)n1C", "note": "(stereo not given)", "activity change, negative = inhibition": "1.13% (inactive)"}
{"smiles": "Cc1cccc(N2CCN(C(=O)COCc3cc(-c4ccc5c(c4)OCO5)on3)CC2)c1C", "activity change, negative = inhibition": "63.5% (inactive)"}
{"smiles": "CCOc1ccc(C(CC(=O)O)NC(=O)Cc2ccccc2)cc1OC", "note": "(stereo not given)", "activity change, negative = inhibition": "31.4% (inactive)"}
{"smiles": "COc1ccc(CNc2nnnn2C)cc1", "activity change, negative = inhibition": "-14.9% (inactive)"}
{"smiles": "CCCCn1c(N)c(N(CC)C(=O)c2ccccc2C(F)(F)F)c(=O)[nH]c1=O", "activity change, negative = inhibition": "14.2% (inactive)"}
{"smiles": "O=C(NCCCN1CCCCC1)C1CC(=O)N(CCc2ccccc2)C1", "note": "(stereo not given)", "activity change, negative = inhibition": "0.338% (inactive)"}
{"smiles": "Cc1ccc(C(=O)NCCN2CCOCC2)cc1C", "Potency": "7.38 µM (active)"}
{"smiles": "Cc1cc(OCC(=O)N2CCN(c3ncccn3)CC2)ccc1Cl", "activity change, negative = inhibition": "35.5% (inactive)"}
{"smiles": "Cc1cccc(NC(=O)NC(=S)NC(=O)c2ccccc2)c1", "activity change, negative = inhibition": "111% (inactive)"}
{"smiles": "COc1ccc(C(CNC(=O)COc2ccc([N+](=O)[O-])cc2)N2CCCCC2)cc1", "note": "(stereo not given)", "activity change, negative = inhibition": "-21.8% (inactive)"}
{"smiles": "O=C(c1cccc(Br)c1)N1CCN(C2=NS(=O)(=O)c3ccccc32)CC1", "activity change, negative = inhibition": "24.3% (inactive)"}
{"smiles": "C/C(=N\\Nc1nc(Nc2ccccc2)nc(N2CCOCC2)n1)c1cccs1", "activity change, negative = inhibition": "20.1% (inactive)"}
{"smiles": "CSCCC(NC(=O)c1ccco1)C(=O)Nc1cc(C)ccn1", "note": "(stereo not given)", "activity change, negative = inhibition": "157% (inactive)"}
{"smiles": "O=C(CCN1C(=O)[C@@H]2Cc3ccccc3CN2C1=O)NCc1ccccc1", "activity change, negative = inhibition": "-23.2% (inactive)"}
{"smiles": "CCN(CC)CCCNC(=O)COc1ccc2oc3c(c2c1)CCCC3", "activity change, negative = inhibition": "-26% (inactive)"}
{"smiles": "Cc1cccc(OCCC(=O)OCc2csc(CC(=O)Nc3ccccc3C)n2)c1", "activity change, negative = inhibition": "-1.27% (inactive)"}
{"smiles": "CC1(C)CC(=O)C=C(c2ccc(Cl)c(C(F)(F)F)c2)C1", "Potency": "5.86 µM (active)"}
{"smiles": "CCN(CC)C(=O)N1CCN(C(=O)c2ccc(C)cn2)CC1", "Potency": "11.7 µM (active)"}
{"smiles": "Cc1sc2ncn(CC(=O)NCCN(C)C)c(=O)c2c1S(=O)(=O)N1CCC(C)CC1", "activity change, negative = inhibition": "8.01% (inactive)"}
{"smiles": "Cc1ccc(S(=O)(=O)NCCC(=O)NC2CCN(Cc3ccccc3)CC2)cc1", "activity change, negative = inhibition": "-1.38% (inactive)"}
{"smiles": "COc1ccc(S(=O)(=O)NNC(=O)Nc2ccc(C)cc2)c(OC)c1", "activity change, negative = inhibition": "16.2% (inactive)"}
{"smiles": "CCN(CC(=O)Nc1c(F)cccc1F)C(=O)c1ccc(Sc2nncn2C)c([N+](=O)[O-])c1", "activity change, negative = inhibition": "-19.5% (inactive)"}
{"smiles": "COc1ccccc1CNC(=O)C1CCN(C(=O)[C@@H]2Cc3ccccc3CN2)CC1", "activity change, negative = inhibition": "18.3% (inactive)"}
{"smiles": "COC(=O)CNS(=O)(=O)c1ccc(OC)cc1", "activity change, negative = inhibition": "3.86% (inactive)"}
{"smiles": "CC(=O)Oc1ccc(-c2cccc(C(=O)N3CCCCC3)c2)cc1", "activity change, negative = inhibition": "-15.3% (inactive)"}
{"smiles": "COc1ccc(CCNC(=O)CS(=O)(=O)Cc2nc(-c3ccc(C)cc3)oc2C)cc1OC", "activity change, negative = inhibition": "4.87% (inactive)"}
{"smiles": "Cc1ccc(NC(=O)/C(=C\\c2ccccc2)NC(=O)c2ccco2)cc1", "activity change, negative = inhibition": "19.5% (inactive)"}
{"smiles": "Cc1ccc(NC(=O)COc2ccc(/C=N\\NC(=O)c3cccnc3)cc2)cc1C", "activity change, negative = inhibition": "-17.2% (inactive)"}
{"smiles": "CCC(CC)COC(=O)C1=C(C)NC(=O)NC1c1ccc([N+](=O)[O-])cc1", "note": "(stereo not given)", "Potency": "4.65 µM (active)"}
{"smiles": "COc1ccccc1N(CC(=O)N1CCCCC1)S(=O)(=O)c1ccccc1", "Potency": "11.7 µM (active)"}
